Data on 25 compounds can be found in PubChem BioAssay AID651791 (National Center for Advancing Translational Sciences (NCATS), 2012).

Molecules are shown by their SMILES. Inconclusive results are not listed. Calls of active or inactive are those of the source. The call rests on the fitted dose curve; in most records, active means well fitted inhibition curve with a large enough effect; inconclusive means small, poorly fitted or top-dose-only effect; inactive means no such curve, though single readings can be large or run the other way.

A short description of this assay: InCell qHTS Assay for Inhibitors of the mTORC1 Signaling Pathway in MEF (Tsc2-/-, p53-/-) Cells: Hit Validation.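 Further: phospho-S6 Ser235/236 signal normalized to propidium iodide cell count per well; nearly all actives have a fitted effect of over 75% in size.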 To be noted: phospho-rpS6 immunofluorescence, 24 h; activity change, negative = inhibition: at 38.3 µM (top of the series).
Potency means the concentration at half of the fitted maximal effect.

With `COc1ccc(Cn2c(C(=O)O)c(CNCc3ccccc3F)c3ccc(OC)cc32)cc1`, the activity change, negative = inhibition was -100%.
With `CCS(=O)(=O)c1ncc(Cl)c(C(=O)N2CCN(c3cccc(Cl)c3)CC2)n1`, the Potency is 2.61 µM (active).
Consider `CC(C)Oc1cccc(C2CC(=O)Nc3cc4c(cc32)OCO4)c1` (stereo not given), for which the activity change, negative = inhibition is -9.58%.
For the compound `COc1ccc(-c2[nH]nc3nc(-c4cc(OC)c(OC)c(OC)c4)cc(C(=O)O)c23)cc1`, the activity change, negative = inhibition was -100%.
Still for that read-out and setting: the result for `COc1ccc(OC)c(Nc2c3c(nc4ccccc24)CCC3)c1` reads -25.7%; that for `Cc1cccc(CN2CCc3nc(N4CCN(c5ccccn5)CC4)ncc3C2)c1`, -100%.
On the same count and under the same terms, the result for `CCOc1ccc(/C=C/c2nc(C#N)c(NCc3ccccc3)o2)cc1` reads -100%; that for `Cc1ccc(S(=O)(=O)Nc2ccc3c(c2)c(C(=O)OC(C)C)c(C)n3S(=O)(=O)c2ccc(C)cc2)cc1`, -100%.
Still for that read-out and setting: the result for `Cc1cc(OCC(=O)NCC2(N3CCN(C)CC3)CCCCC2)cc(C)c1Cl` reads -100%; that for `O=C(CCn1cnc2onc(-c3ccc(F)cc3)c2c1=O)Nc1ccc(F)c(Cl)c1`, -100%.
`Cc1c(Cl)cccc1NC(=O)c1oc2ccc(S(=O)(=O)N3CCC4(CC3)OCCO4)cc2c1C`: the activity change, negative = inhibition is -22.5%.
Consider `COc1ccc(NC(=O)c2ccco2)cc1NC(=O)COc1ccccc1Cl`, for which the activity change, negative = inhibition was -100%.
Same read-out and setting: the result for `O=C(Nc1ccc(Cl)cc1)c1cc(S(=O)(=O)N2CCCc3ccccc32)ccc1F` reads -100%.
`CCCOCc1cc(CN2CCN(c3ccccc3OC)CC2)c(O)c2ncccc12`: the Potency is 11.7 µM (active).
As to `O=C(CSc1cn(CC(=O)N2CCCC2)c2ccccc12)Nc1ccc(Cl)cc1`, the activity change, negative = inhibition was -100%.
As for `COc1ccc(C2=NS(=O)(=O)N(C)C(C(=O)Nc3ccc(OC(F)(F)F)cc3)=C2)cc1`, the activity change, negative = inhibition was -100%.
Consider `CCc1ccc(NC(=O)Cn2c(=O)n(-c3ccc(OC)cc3)c(=O)c3ccc(C(=O)NCc4ccc(C)cc4)cc32)cc1`, for which the Potency is 13.1 µM (active).
In the case of `COc1ccc(OCC(=O)Nc2ccc3nn(-c4ccc(OC)cc4)nc3c2)cc1`, the activity change, negative = inhibition is -100%.
With `CC(C)(C)c1ccc(C(=O)Nc2nnc3n2CCS3)cc1`, the activity change, negative = inhibition was -100%.
Same read-out and setting: the result for `FC(F)(F)c1cccc(Nc2c3c(nc4ccc(Cl)cc24)CCC3)c1` reads -100%.
Consider `CCOC(=O)N1CCN(Cc2nc3cc(NC(=O)c4ccccc4OC)ccc3n2C(C)C)CC1`, for which the activity change, negative = inhibition is -100%.
Same read-out and setting: the result for `CCC1CN(C(=O)NCc2ccc(F)cc2)c2cc(C)ccc2O1` (stereo not given) reads -100%.
As for `CCOc1ccc(N(Cc2ccccc2)C(=O)c2nc(S(C)(=O)=O)ncc2Cl)cc1`, the Potency is 2.93 µM (active).
As for `CCc1ccc(S(=O)(=O)c2nnn(-c3ccc(F)cc3)c2N)cc1`, the activity change, negative = inhibition was -100%.
Still for that read-out and setting: the result for `COC(=O)c1ccc(Nc2nnc(-c3ccc(C)c(S(=O)(=O)N4CCN(C)CC4)c3)c3ccccc23)cc1` reads -100%.
